# Pf growth 48h: P. falciparum growth inhibition at 48 hours (one generation); P. falciparum luciferase growth in erythrocytes, 48 h; Potency, µM (top dose mostly 28.7 µM), without a hit: top-dose activity change, negative = inhibition, most hits filed as inhibitors; actives 5.9% (n = 310,000); AID 504832; note: potency is the fitted concentration of half-maximal effect; % is set by controls: 0 for no effect and ±100 for the full control effect
#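 Compounds are pin-transferred into medium, infected erythrocytes (2% hematocrit, 0.1% parasitemia final) are added, and plates sit one parasite generation at 37 C in 5% CO2. Detection reagent is then added and luminescence measured.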
# AMA1-RON2 inh: AMA1-RON2 (P. falciparum) interaction inhibition; Potency, µM (series often up to 58.2 µM), inactives show top-dose activity change, negative = inhibition, usual class: inhibitors; AlphaScreen AMA1-biotinylated RON2 peptide binding; actives 0.2% (n = 360,000);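 note: potency is the fitted concentration of half-maximal effect; 0% = vehicle wells and -100% = peptide control; nearly all actives have a fitted effect of over 45% in size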
#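 AMA1 (3D7) with his tag at 25 nM final met compounds first, then biotinylated RON2 peptide at 25 nM; detection used donor plus acceptor beads, 10 µg/mL apiece, read by AlphaScreen after 30 min at room temperature.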
# Pf growth 96h: P. falciparum growth inhibition at 96 hours. Potency, µM (top dose mostly 28.7 µM), inactives show at the top dose activity change, negative = inhibition, actives largely listed as inhibitors. actives 6.9% (n = 320,000). AID 504834. P. falciparum luciferase reporter growth, 96 h; note: potency is the fitted concentration of half-maximal effect; % is set by controls: 0 for no effect and ±100 for the full control effect
#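 Cell-based qHTS: luciferase-tagged P. falciparum in erythrocytes (2% hematocrit, 0.05% parasitemia final) incubated with compounds for 96 hours, 37 C, 5% CO2; luciferase detection reagent then added and luminescence measured.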
# Shiga toxin inh: blocks Shiga toxin action in Vero cells; Vero cells, Shiga toxin protein synthesis inhibition reporter; AID 2315; inhibition, % at 38.7 µM; actives 9.2% (n = 290,000); in the data active = inhibition mostly above about 28%, no sharp cut-off; inactive = mostly below about 43%; note: 0% is about no effect
# HCV inh: HCV inhibition. actives 3.4% (n = 340,000). Huh7.5.1 HCVcc-Cre infection, luciferase reporter, 44 h. Potency, µM (series often up to 41.8 µM), for inactives: top-dose activity change, negative = inhibition, usual class: inhibitors; note: potency is the fitted concentration of half-maximal effect; % is set by controls: 0 for no effect and ±100 for the full control effect
#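 Whole-lifecycle infectious HCVcc-Cre system; cells 1,000/well, compound then virus (~0.5 moi) added 4 h after plating, 44 h culture. Luciferase read 15 sec following 15 min substrate incubation, room temp.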
# CHX counter: counter-screen hit for Shiga toxin inhibitors, cycloheximide | max response, % | actives 12% (n = 300,000) | AID 2314 | cell reporter, cycloheximide protein synthesis inhibition counterscreen; in the data active = max response mostly above about 13%, no sharp cut-off; inactive = mostly below about 14%; note: read at 38.3 µM for the half of the compounds with a filed dose; 0% is about no effect
# Numbers without * were called inactive; ? = inconclusive; / = not tested or not shown; ! = not confirmed by another sample; [ ] = remark or other dose. Hits are enriched below; roughly 21% of the tested compounds scored in any of these assays. Unless noted, calls come from the whole dose curve; as a rule, active = well fitted curve in the direction sought with a large enough effect; inconclusive = small, poorly fitted or top-dose-only effect, or another doubt; inactive = no such curve, though single readings can be large; an effect the other way counts as inactive or inconclusive.
SMILES,Pf growth 48h,AMA1-RON2 inh,Pf growth 96h,Shiga toxin inh,HCV inh,CHX counter
CNC(=O)COc1coc(CN2CCN(c3cccc(Cl)c3)CC2)cc1=O,-11.3%,3.2%,8.2%,-3.8,15.8%,-2.4
CSc1ccccc1OCc1cc(C(=O)NC(C)CCn2cccn2)no1 (centres undefined),4.3%,-3.8%,-14.2%,16.3,/,17.7
O=S(=O)(NCc1ccc2c(c1)OCO2)c1ccc(F)c(F)c1,9.5%,10.7%,23.9%,-7.8,3.2%,0.7
CC(C)NC(=O)C1(C)CSCC(=O)N1C1CC1 (centres undefined),/,4.2%,/,/,/,/
O=C(COC(=O)c1ccc(F)cc1F)Nc1ccc2c(c1)OCO2,/,10.1%,/,/,/,/
CC12CN3CC(C)(CN(C1)C3c1cccs1)C2=O (centres undefined),12.6%,-3.0%,?,-2.1,10.0%,11.1
O=C1N/C(=N/Nc2ccccc2)S/C1=C\c1ccccc1,?,30.4%,?,37.1,12.7%,22.3*
COc1ccccc1NS(=O)(=O)c1cccc(NC(=O)C2CC(=O)N(Cc3ccccc3)C2)c1 (centres undefined),?,-4.4%,-25.6%,-6.2,14.1µM*,-3.9
CCCNC(=O)C1(C)CCCN(Cc2ccc(-c3ccccc3)o2)C1 (centres undefined),/,0.0%,/,/,/,/
Cc1ccc(N=Nc2ccc(O)c3ncccc23)cc1C,?,82.8%,?,99.9*,?,28.0*
CN(C)c1ccc(N=Nc2ccc3ncccc3c2)cc1,/,?,/,/,6.2%,/
CC(C)COn1c(=S)[nH]c2ccccc2c1=O,61.5%,58.3%,102.4%,55.2*,-19.2%,27.3*
OCCOCCN1CCN(C(c2ccccc2)c2ccc(Cl)cc2)CC1 (centres undefined),?,-11.4%,?,-16.8,1.41µM*!,-2.1
Cc1ccc(C(c2nnnn2C2CCCC2)N2CCc3ccccc32)cc1 (centres undefined),?,-13.9%,25.6%,9.5,?,22.0*
Cc1ccc(N=Nc2ccc(O)c3ncccc23)cc1,0.465µM*,-2.4%,?,-9.0,?,-6.0
CC(C)C(c1nnnn1C1CCCC1)N1CCc2ccccc21 (centres undefined),?,-12.8%,?,-22.4,-5.9%,-4.2
NC(=O)C1CC(=O)N(c2ccc(OCc3ccc(Cl)cc3Cl)cc2)C1 (centres undefined),19.2%,-3.1%,-15.2%,58.4,22.4%,25.6*
O=C(NCc1ccccn1)C1CCN(S(=O)(=O)c2cc(Cl)ccc2Cl)CC1,-7.3%,32.9%,94.6%,-13.3,?,-9.1
CCCN1CCc2c(sc3nc(SC)n(-c4ccccc4)c(=O)c23)C1,0.928µM*,-1.9%,0.738µM*,-6.5,?,-2.7
O=C(N[C@@H](Cc1ccccc1)c1nc2ccccc2[nH]1)c1cc([N+](=O)[O-])ccc1Cl,14.7µM*,-1.4%,?,10.5,-3.3%,-1.1
O=C(NC(=S)NCCc1ccccc1)c1cccc(Cl)c1,8.6%,52.0%,7.3%,-12.3,16.9%,10.7
CCOC(=O)c1c(NC(=O)c2nn(CC)cc2Br)c(C#N)nn1-c1ccccc1,13.1µM*,14.1%,-24.9%,-4.8,11.2µM*,4.2
Cc1cccc(NC(=S)NC(=O)c2ccco2)c1C,38.2%,12.0%,11.4%,14.4,-4.8%,31.6
O=[N+]([O-])c1cc([As](=O)(O)O)ccc1O,2.62µM*,-9.6%,1.65µM*,/,-1.6%,/
Cc1cccc(NC(=S)NN(Cc2ccccc2)c2ccccc2)c1C,/,51.2%,4.15µM*,11.8,-24.7%,2.9
CCOC(=O)Cc1csc(NC(=O)CN2CCCCC2)n1,4.2%,2.3%,?,-14.6,23.5%,-3.9
C/C(=N/OCO/N=C(\C)c1ccccc1)c1ccccc1,5.5%,11.8%,-14.8%,8.1,11.1%,6.4
Cc1cc(C(=O)N/N=C/c2ccco2)n[nH]1,121.8%,-8.9%,0.0%,46.4,0.7%,28.8*
COc1cc(/C=C2\SC(=Nc3ccccc3)NC2=O)cc(Cl)c1O,0.0%,-1.5%,6.57µM*,-12.1,-25.3%,1.7

# Assay outcomes deposited in PubChem by National Center for Advancing Translational Sciences (NCATS).
